Assay outcomes deposited in PubChem BioAssay by National Center for Advancing Translational Sciences (NCATS).
Sampled rows, rich in hits. Any-hit rate of the full collection: about 2.4%.
Rango-impB inh: prevents formation of the Rango-importin beta complex. Potency, µM (doses to about 92.2 µM), without a hit: at the highest dose inhibition of complex formation. Rango CFP/YFP FRET sensor + importin beta, 45 min. AID 540263. Q14974. actives 0.031% (n = 340,000); calls by dose curve;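 note: 0% = DMSO wells and 100% = buffer wells lacking importin beta; nearly all actives have a fitted effect of over 15% in size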
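FRET biosensor (snurportin 1 IBB flanked by EYFP and cerulean), 50 nM, with compound 5 min, then 0.125 microM importin beta in PBS, 1 mM DTT, 0.02% Tween-20, 0.1% BSA. CFP/YFP ratio read after 45 min at room temperature; pre-read flags interference.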
Rango dissoc inh: inhibition of RanGTP-driven Rango-importin beta dissociation. Biochemical FRET Rango-importin beta, RanGTP-induced dissociation. AID 540253. O95149+P62826. actives 0.071% (n = 340,000). Potency, µM (titrated, usually from 46.1 µM), inactives show at the top dose activity change, negative = inhibition; calls by dose curve; note: % of control where 0% means no effect; nearly all actives have a fitted effect of over 45% in size
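Compounds preincubate 5 min with complex of recombinant Rango and importin beta in PBS with 1 mM DTT. Ran (0.6 uM) loaded with 2 mM GTP plus 0.2 uM RCC1 starts dissociation; FRET is recorded 45 min later.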
Tb PFK block: T. brucei PFK enzyme inhibition; actives 0.17% (n = 330,000); T. brucei PFK, ADP-Glo luminescence; Potency, µM (series often up to 57.5 µM), without a hit: at the highest dose activity, negative = inhibition, actives largely listed as inhibitors; AID 485367; O15648;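 note: 0% = uninhibited 1x PFK enzyme wells and -100% = no-enzyme wells; nearly all actives have a fitted effect of over 60% in size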
Target sequence (O15648 whole entry, looked up): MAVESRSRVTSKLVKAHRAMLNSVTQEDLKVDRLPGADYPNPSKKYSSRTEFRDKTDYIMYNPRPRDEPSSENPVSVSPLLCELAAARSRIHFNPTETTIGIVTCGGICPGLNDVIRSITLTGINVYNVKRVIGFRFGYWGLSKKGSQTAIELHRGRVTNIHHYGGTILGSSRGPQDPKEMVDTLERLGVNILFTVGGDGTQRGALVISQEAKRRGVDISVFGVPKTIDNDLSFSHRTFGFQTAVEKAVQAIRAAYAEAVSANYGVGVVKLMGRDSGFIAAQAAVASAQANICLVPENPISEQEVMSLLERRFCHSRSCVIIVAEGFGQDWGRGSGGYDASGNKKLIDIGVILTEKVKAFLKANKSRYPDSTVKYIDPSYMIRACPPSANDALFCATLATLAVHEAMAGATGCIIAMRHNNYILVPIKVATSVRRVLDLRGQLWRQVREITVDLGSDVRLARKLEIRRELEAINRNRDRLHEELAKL
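ADP-Glo luminescence quantified ADP after 45 min at room temperature, with 1.25 nM T. brucei PFK, 0.1 mM ATP and 0.5 mM fructose-6-phosphate in pH 8.0 TEA buffer. qHTS titrations up to 57 µM; curves classified by quality.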
PKM2 act: PKM2 (human) enzyme activation; P14618; purified PKM2, Kinase-Glo ATP luminescence, activation; response scale: 0% is enzyme alone, no compound; Potency, µM (titrated, usually from 57.5 µM), for inactives: at the top dose activation, most hits filed as activators; actives 0.34% (n = 260,000); AID 1631; note: % is set by controls: 0 for no effect and ±100 for the full control effect; nearly all actives have a fitted effect of over 55% in size
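Purified hPK-M2 (>95% pure) converted ADP (0.1 mM final) to ATP with 0.5 mM PEP in 50 mM imidazole pH7.2, KCl, MgCl2, Tween 20, BSA; 1 h at room temperature. ATP detected by Kinase-Glo luminescence.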
PGK inhibitor: blocks T. brucei phosphoglycerate kinase | Potency, µM (series often up to 57.5 µM), for inactives: at the top dose activity change, negative = inhibition, most hits filed as inhibitors | AID 602233 | P07378 | PGK/GAPDH coupled, Kinase-Glo luminescence, 60 min | actives 0.043% (n = 380,000); note: % is set by controls: 0 for no effect and ±100 for the full control effect; nearly all actives have a fitted effect of over 60% in size
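Recombinant glycosomal PGK reaction used 1,3-bisphosphoglycerate generated in-well by GAPDH (100nM final) in 100mM TEA pH 7.6, 5mM MgCl2, 0.01% Tween-20. After 60 minutes at room temperature, ATP was read by Kinase-Glo Plus luminescence end-point.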
ELG1 DNA repair: ELG1-dependent DNA repair inhibition; Potency, µM (titrated, usually from 46.1 µM), without a hit: at the top dose activity change, negative = inhibition, usual class: inhibitors; HEK293T ELG1-luciferase reporter, luminescence, 16 h; DNA damage induced by 5-fluorouridine; actives 2.3% (n = 330,000); note: % is set by controls: 0 for no effect and ±100 for the full control effect; nearly all actives have a fitted effect of over 55% in size
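Luminescence from the luciferase reporter, measured 30 min after ONE-Glo reagent at room temperature, was the read-out. Beforehand, 2,000 cells per well were exposed for 16 hr at 37 °C to 5-fluorouridine together with compound or vehicle.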
The depositor's hits bear a star; i = inactive; ? = inconclusive; . = no result given; [ ] = another dose, or the depositor's remark. Unless noted, calls come from the whole dose curve; as a rule, active = well fitted curve in the direction sought with a large enough effect; inconclusive = small, poorly fitted or top-dose-only effect, or another doubt; inactive = no such curve, though single readings can be large; an effect the other way counts as inactive or inconclusive. Potency is the fitted concentration of half-maximal effect.

SMILES	Rango-impB inh	Rango dissoc inh	Tb PFK block	PKM2 act	PGK inhibitor	ELG1 DNA repair
COCCn1c(SCC(=O)Nc2ccc(Cl)c(S(=O)(=O)N(C)C)c2)nc2ccccc21	-1%	-13%	1%	-8%	i	18µM*
COC(=O)c1ccccc1NC(=O)COC(=O)c1ccccc1N=Nc1ccc(N(C)C)cc1	5%	27%	0%	-5%	-14%	?
O=c1[nH]c(C2CCN(S(=O)(=O)c3ccccc3F)CC2)nc2c1nnn2Cc1ccc(OC(F)(F)F)cc1	2%	-16%	-1%	-7%[0.46 µM]	1%	18µM*
Cc1csc2c(N3CCN(C(=O)Nc4ccc(Cl)c(Cl)c4)CC3)ncnc12	0%	-3%	-19%	1%	5%	18µM*
CC1CCN(c2c(NCC3CCC(C(=O)NCc4ccccc4)CC3)c(=O)c2=O)CC1 (stereo not given)	0%	12%	1%	-3%	i	-21%
C#CCSc1nccc(-c2nn(-c3ccc(C)cc3)ccc2=O)n1	-1%	11%	-1%	-9%	-13%	9.2µM*
COC(=O)c1cc(-c2cc(OC)ccc2OC)nc2c1c(=O)n(C)c(=O)n2Cc1ccccc1	0%	0%	2%	.	-1%	9.2µM*
Cc1ccc(S(=O)(=O)C(CNC(=O)COc2ccccc2)c2cccs2)cc1 (stereo not given)	.	.	.	.	10µM*	.
COc1ccc(CCNc2cc(C)nc3c(-c4ccccc4)c(C)nn23)cc1OC	3%	1%	8%	-8%	-6%	21µM*
CCn1cc(/C=C(\NC(=O)c2ccccc2OC)C(=O)N2CCOCC2)c2ccccc21	.	.	.	.	-6%	.
CNS(=O)(=O)c1ccc(CNC[C@H]2O[C@@H](n3ccc(N)nc3=O)[C@H](O)[C@@H]2O)cc1	.	.	.	.	-5%	.
COCCn1c(=O)[nH]c2cc(C(=O)NCCN3CCN(c4ccccc4)CC3)ccc2c1=O	8%	-9%	-1%	-1%	-4%	-25%
CCC(=O)N1N=C(c2cccc(NS(C)(=O)=O)c2)CC1c1cccs1 (stereo not given)	-1%	2%	1%	29%	i	23µM*
C[C@H](CO)N1C[C@H](C)[C@@H](CN(C)C(=O)Nc2ccccc2)Oc2c(NC(=O)Cc3ccccc3)cccc2C1=O	4%	-4%	1%	.	-12%	17%
Cc1ccc(S(=O)(=O)N2CCN(Cc3cc(=O)n4ccccc4n3)CC2)c(C)c1	?	-2%	-7%	.	i	7.3µM*
CC1CCN(c2ccc(NC(=O)c3ccc(Br)o3)cc2)CC1	2%	-2%	0%	0%	-1%	?
CN(CC(=O)Nc1ccccc1C(=O)NC1CC1)Cc1ccc(Cl)cc1	1%	-7%	-5%	.	-1%	-6%
COc1cc(OC)c2c(=O)cc(-c3ccccc3)oc2c1	-1%	11%	10%	-11%	i	?
NNC(=O)c1oc2nc(-c3cccs3)cc(-c3ccco3)c2c1N	.	.	0%	.	.	?
Cc1ccc(NC(=O)CSc2nccn2C2CCCC2)cc1Cl	.	.	.	.	3%	.
COc1ccc(NC(=O)Nc2cccc3c2O[C@H](CN(C)C(=O)NC(C)C)[C@@H](C)CN([C@H](C)CO)C3=O)cc1	-5%	?	1%	.	1%	21%
O=c1c2cnn(-c3ccccc3)c2nc(-c2ccco2)n1-c1ccccc1	-3%	-8%	-30%	2%	i	6.3µM*
COc1ccc(Cl)cc1NC(=O)CN1CCC(n2nnc3ccccc32)CC1	-1%	-3%	-1%	0%	0%	7.3µM*
Cc1ccc(S(=O)(=O)N2CCN(C(=O)COC(=O)COc3ccc(Cl)cc3C)CC2)c(C)c1	-1%	-9%	.	.	-1%	.
COc1ccccc1CNC(=O)c1cccc(S(=O)(=O)N(C)c2ccccc2)c1	-1%	-16%	-4%	.	-2%	?
SMILES	Rango-impB inh	Rango dissoc inh	Tb PFK block	PKM2 act	PGK inhibitor	ELG1 DNA repair
Cn1c(=O)c2c(nc(NCCc3ccccc3)n2Cc2ccc(F)cc2)n(C)c1=O	3%	-19%	1%	4%	-1%	12µM*
Cc1ccc(S(=O)(=O)N2CCOCC2)cc1C(=O)Nc1nc(-c2cccnc2)cs1	?	-17%	3%	8%	-3%	12µM*
COc1ccc(C(=O)/C=C/C(=O)N(CC(=O)NC2CCCCC2)CC2CCCO2)c(O)c1 (stereo not given)	4%	-29%	-17%	7.9µM*	i	?
CNC(=O)C1CCC(Cn2c(=O)c3sccc3n(CC(=O)NCc3ccc(F)cc3)c2=O)CC1 (stereo not given)	.	.	.	.	-8%	.
COc1cccc(Nc2nc(-c3cccs3)nc3ccccc23)c1	-1%	-2%	7%	2%	-6%	23µM*
COc1cccc(CNC(=O)Cc2c(C(=O)O)c(C)cn2C)c1	.	.	.	.	-5%	.
Cc1ccc(NC(=O)Cn2c(=O)n(CC(=O)NCCc3ccccc3)c(=O)c3ccccc32)cc1C	.	.	.	.	-11%	.
CN(CC(=O)Nc1ccc(Cl)cc1)c1ccc(S(=O)(=O)N2CCCCC2)cc1[N+](=O)[O-]	0%	2%	-1%	-9%	1%	18µM*
CCOc1ccc(N2C(=O)C3C(c4ccc(OC)cc4OC)NC(CCSC)(C(=O)OC)C3C2=O)cc1 (stereo not given)	-3%	-5%	0%	-2%	-3%	?
O=C(COS(=O)c1ccccc1)Nc1cc(Cl)ccc1N1CCOCC1 (stereo not given)	4%	11%	-4%	-3%	.	?
O=[N+]([O-])c1ccc(Sc2nnnn2-c2ccccc2)nc1	0%	1%	-8%	18µM*	-8%	?
COc1ccc(C(CNC(=O)c2ccc(C)cc2)N2CCOCC2)cc1 (stereo not given)	.	.	.	.	-8%	.
OCCCNc1nc(-c2ccccc2)nc2c1oc1ccccc12	6%	-10%	0%	-1%	-5%	23µM*
O=C(COc1ccc(F)cc1)Nc1ccccc1OCc1cc(=O)n2ccccc2n1	.	.	.	.	-3%	.
O=C(CSc1nnc(C2CC2)n1C1CC1)N1CCN(c2ccc(O)cc2)CC1	.	.	.	.	3%	.
C[C@H](O)[C@@H]1C(=O)N2CCc3ccc(N4CCN(C)CC4)cc3[C@@H]2C[C@@H]1N(C)C(=O)c1ccco1	.	.	.	.	-3%	.
Cc1nc2ccc(NC(=O)c3ccc([N+](=O)[O-])cc3[N+](=O)[O-])cc2s1	6%	5%	-2%	2%	5%	21µM*
CCOC(=O)c1c(-c2ccccc2)csc1NC(=O)CSc1ccccc1	1%	-2%	-4%	-17%	14%	-1%
CCn1c(SCC(=O)Nc2ccccc2)nc2c1c(=O)n(C)c(=O)n2C	0%	-8%	-4%	7.9µM*	-3%	-12%
CC1CCc2nc3ccccc3c(C(=O)OCC(=O)N3CCc4ccccc43)c2C1 (stereo not given)	-4%	5%	9%	-13%	-1%	18µM*
